Measured values reported in PubChem BioAssay (EPA / NIEHS).
Results filed as inconclusive are left out. Calls of active or inactive are those of the source. How the source made its calls: active means hit-call score of the fitted dose curve at least 0.9, where 1 is the maximum; inconclusive means response in the unintended direction; inactive means score below 0.9.

Molecular target: Luciferin 4-monooxygenase (Photinus pyralis) (UniProt P08659)
Test: CCTE_Simmons_QuantiLum_inhib_2: CCTE's Firefly Luciferase Inhibition Assay, Simmons Lab (AID 2283767);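 on AC50: potency for inhibitors that lower luciferase luminescence relative to DMSO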
Procedure, shortened: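 Cell-free recombinant firefly luciferase (5 ng/well) in 200mM potassium phosphate with 1 mg/ml BSA, 30 min at 37C with 8 concentrations from 5 nM to 87.5 uM [final], 0.5% DMSO. Luminescence read after D-luciferin (150uM)/dATP (147uM) reagent injection, pH 7.8; triplicates.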

Chain of Luciferin 4-monooxygenase (Photinus pyralis) (P08659 whole entry, looked up): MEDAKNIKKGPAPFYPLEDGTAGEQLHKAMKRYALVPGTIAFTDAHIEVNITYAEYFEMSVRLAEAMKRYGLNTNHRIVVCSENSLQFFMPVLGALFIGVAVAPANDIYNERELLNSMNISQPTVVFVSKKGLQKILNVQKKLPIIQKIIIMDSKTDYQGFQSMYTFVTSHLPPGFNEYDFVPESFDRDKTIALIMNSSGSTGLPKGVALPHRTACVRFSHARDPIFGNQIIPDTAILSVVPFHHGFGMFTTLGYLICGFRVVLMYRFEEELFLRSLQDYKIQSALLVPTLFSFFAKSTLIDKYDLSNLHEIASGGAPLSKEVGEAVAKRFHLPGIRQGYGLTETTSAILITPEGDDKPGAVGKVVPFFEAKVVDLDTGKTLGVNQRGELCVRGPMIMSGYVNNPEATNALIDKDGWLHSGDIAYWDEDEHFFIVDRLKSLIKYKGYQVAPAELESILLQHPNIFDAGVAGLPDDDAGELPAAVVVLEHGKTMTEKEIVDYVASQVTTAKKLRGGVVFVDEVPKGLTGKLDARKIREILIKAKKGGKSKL

Q: For CCCCCCCCCc1ccc(OCCO)cc1, which outcome is on record?
A: inactive

Q: Which AC50 does the source give for CCN=C1C=CC(=C(c2ccc(N(CC)CC)cc2)c2ccc(N(CC)CC)cc2)c2ccccc21 here?
A: 7.95 µM (active)

Q: With C[C@]12CC[C@H]3C(=CCc4cc(O)ccc43)[C@@H]1CCC2=O as the molecule, how does the AC50 read?
A: 47 µM (active)

Q: With O=c1[nH]cccc1O as the molecule, how does the outcome read?
A: inactive

Test system: not listed separately
Test: ACEA_AR_agonist_AUC_viability: ACEA Biosciences xCELLigence Real-Time Cell Analysis on Androgen Receptor Agonism for Viability (AID 2283775);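 on AC50: viability read 80 hours after compound addition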
Procedure, shortened: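 Real-time impedance tracking of 22Rv1 growth, readings every 5 min for 5 h then hourly; area-under-curve viability endpoint at 80 hours, relative to DMSO. Compounds at eight concentrations, 1:4 steps, top 100 uM, n = 2.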

Q: With CCCCCCCCCc1ccc(OCCO)cc1 as the molecule, how does the AC50 read?
A: 9.26 µM (active)

Q: With CCN=C1C=CC(=C(c2ccc(N(CC)CC)cc2)c2ccc(N(CC)CC)cc2)c2ccccc21 as the molecule, how does the outcome read?
A: inactive

Q: With CCN=c1cc2oc3cc(NCC)c(C)cc3c(-c3ccccc3C(=O)OCC)c-2cc1C as the molecule, how does the AC50 read?
A: 0.0138 µM (active)
